# The supplement of paper PMC10338343
# ± gives the standard deviation.
# Experiments:
# [1] = system: MILI (PIWIL2) piRISC loaded with L1MC piRNA (26 nt); experiment: pre-steady-state target cleavage rate (min^-1); guide: L1MC piRNA 5'p-UAACUAAAUACUAUGCAAGCUGUAGG; higher = faster piRNA-guided slicing of the target
# Summary of the method: (§1)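 Cleave-'n-Seq: a transcribed, DNA-blocked target RNA library (0.1 nM) was mixed with 1 nM active affinity-purified piRISC carrying one synthetic guide, with or without 500 nM GTSF1 partner protein, in HEPES–potassium acetate buffer at 33 °C for 0–8 or 0–960 min. Uncleaved targets were sequenced and normalised to depth and to weakly complementary targets. Three trials were pooled, and k3 was capped at 0.0001 min^-1. The pre-steady-state cleavage rate came from a burst-and-steady-state fit.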
# [2] = system: EfPiwi piRISC loaded with L1MC piRNA (26 nt); experiment: pre-steady-state target cleavage rate (min^-1); auxiliary factor: 500 nM Ephydatia muelleri Gtsf1; guide: L1MC piRNA 5'p-UAACUAAAUACUAUGCAAGCUGUAGG; MIWI and MILI are mouse PIWI proteins and EfPiwi is from a freshwater sponge; tags in brackets are library labels; higher = faster piRNA-guided slicing of the target
# Summary of the method: as §1
# [3] = auxiliary factor: 500 nM mouse GTSF1
# [4] = auxiliary factor: none (no GTSF1)
Sequence,"pre-steady-state target cleavage rate [1, 3]","pre-steady-state target cleavage rate [1, 4]",pre-steady-state target cleavage rate [2]
UCCUGGAUGUGCUUGCAUAGUAUCUAGUUA,0.135 ± 0.031,0.00366 ± 0.0031,0.00344 ± 0.0024
UCCUGGAACAGCUUGCAUAGUAUUCAGUUA,0.228 ± 0.042,0.00292 ± 0.0026,0.00333 ± 0.0018
UCCUGGAUGUCCUGGCAUAGUAUUUAGUUA,0.066 ± 0.013,0.00414 ± 0.0026,0.0055 ± 0.0047
UCCUGGAACUGCUUGCUUAGUAUUUAGUUA,0.206 ± 0.019,0.0116 ± 0.0026,0.00646 ± 0.0033
UCCUGGACCAGCUUGCAUAGUAUUUAGUUA,0.246 ± 0.02,0.00604 ± 0.0027,0.159 ± 0.037
UCCUCCUACAGCUCGCAUAGUAUUUAGUUA,0.288 ± 0.019,0.0109 ± 0.0027,0.0845 ± 0.019
UCCUGGUACAGCUUGCAUAGUAUUUAGUA,0.226 ± 0.031,0.00521 ± 0.003,0.00657 ± 0.0033
UCCUCGUACAGCAUGCAUAGUAUUUAGUUA,0.262 ± 0.015,0.0102 ± 0.0022,0.0515 ± 0.013
UCCUGGAUGUCCUUGCAUAGUAUUUAGUA,0.0747 ± 0.012,0.00356 ± 0.0024,0.00759 ± 0.0039
UCCUGGAUGUGCUUGCAUAGUAUAAAGUUA,0.0611 ± 0.011,0.00318 ± 0.0025,0.00378 ± 0.0034
UCCUGCUACAGCUUGCAAAGUAUUUAGUUA,0.13 ± 0.012,0.00686 ± 0.0019,0.00608 ± 0.0019
UCCUGGAUGAUCUUGCAUAGUAUUUAGUUA,0.145 ± 0.016,0.00813 ± 0.003,0.0779 ± 0.023
UCCUGGAUCAGCAUGCAUACUAUUUAGUUA,0.0724 ± 0.0079,0.00491 ± 0.0019,0.00409 ± 0.0018
UCCUGGAACACCUUGCAAAGUAUUUAGUUA,0.0999 ± 0.015,0.0069 ± 0.0021,0.00814 ± 0.0031
UCCUGGAACUGCUUGCAUAGUAUUUAGUAA,0.171 ± 0.015,0.00419 ± 0.0025,0.00308 ± 0.0023
UCCUGGAUGUUCUUGCAUAGUAUUUAGUUA,0.0709 ± 0.01,0.0115 ± 0.003,0.173 ± 0.068
UCCUCCUUCAGCUAGCAUAGUAUUUAGUUA,0.228 ± 0.017,0.00519 ± 0.0022,0.0131 ± 0.0046
UCCUGGAACAGUUUGCAUAGUAUUUAGUUA,0.285 ± 0.014,0.00997 ± 0.0019,0.0565 ± 0.013
UCCUGGAUGAGCAUUGCAUAGUAUUUAGUUA,0.212 ± 0.022,0.0105 ± 0.0025,0.008 ± 0.0029
UCCUGGAACAGCUGCAUAGUAUUUAGUUA,0.279 ± 0.021,0.0069 ± 0.0026,0.0362 ± 0.0095
UCCUGCUACAGCUUGCAUAGUAUAUUAGUUA,0.389 ± 0.042,0.00735 ± 0.0029,0.0185 ± 0.0079
UCCUGGUACACCUUGCAUAGUAUUUAGUUA,0.147 ± 0.026,0.00607 ± 0.0034,0.00345 ± 0.0027
UCCUGGUACUAGCUUGCAUAGUAUUUAGUUA,0.068 ± 0.021,0.00943 ± 0.003,0.00885 ± 0.0038
UCCUGCUACAGCUUGGAUUGUAUUUAGUUA,0.0899 ± 0.011,0.00506 ± 0.0023,0.00362 ± 0.002

Sequence,"pre-steady-state target cleavage rate [1, 3]","pre-steady-state target cleavage rate [1, 4]",pre-steady-state target cleavage rate [2]
UCCUGGAUCAGCAUGCAUAGUAUUUAGUUA,0.314 ± 0.019,0.0108 ± 0.0031,0.12 ± 0.026
UCCUGGAUGUGCUUGCAUAGUAUUAAGUUA,0.162 ± 0.025,0.00745 ± 0.0021,0.00372 ± 0.0032
UCCUCGUACAGCUUGCUUAGUAUUUAGUUA,0.286 ± 0.016,0.00785 ± 0.0024,0.0519 ± 0.012
UCCUCGUACAGGUUGCAUAGUAUUUAGUUA,0.249 ± 0.01,0.00988 ± 0.0022,0.0399 ± 0.0088
UCCUGGAACAGCUUGAAUAGUAUUUAGUUA,0.243 ± 0.023,0.00657 ± 0.0025,0.0656 ± 0.017
UCCUGCUACAGCUUGGAUAGUAUUAAGUUA,0.198 ± 0.031,0.00579 ± 0.002,0.0066 ± 0.0018
UCCUGGAUGAGCUUGCUUAGUAUUUAGUAA,0.155 ± 0.022,0.00595 ± 0.0027,0.00265 ± 0.0025
UCCUCCAACAGGUUGCAUAGUAUUUAGUUA,0.28 ± 0.011,0.00862 ± 0.0019,0.0491 ± 0.011
UCCUGGAUGUGCUUGCAUAGUAUUUAGUA,0.111 ± 0.019,0.00483 ± 0.0024,0.00405 ± 0.002
UCCUGGAACUGGUUGCAUAGUAUUUAGUUA,0.202 ± 0.018,0.0046 ± 0.0029,0.02 ± 0.0073
UCCUGGUCAGCUUGCAUAGUAUUUAGUUA,0.269 ± 0.016,0.012 ± 0.0027,0.14 ± 0.027
UCCUCCUUCAGCUUGCUUAGUAUUUAGUUA,0.286 ± 0.015,0.00762 ± 0.002,0.0651 ± 0.022
UCCUCCUACAGCUUGCAUAGAUUUUAGUUA,0.0522 ± 0.012,0.00358 ± 0.002,0.0032 ± 0.002
UCCUGCUAGAGCUUGCAUAGUAAUUAGUUA,0.19 ± 0.02,0.00448 ± 0.0023,0.00471 ± 0.0019
UCCUGGAUCACCUUGCAUAGUAUUAAGUUA,0.201 ± 0.034,0.00424 ± 0.0023,0.00509 ± 0.0039
UCCUGCUACCGCUUGCAUAGUAUUUAGUUA,0.368 ± 0.035,0.0103 ± 0.0044,0.0156 ± 0.005
UCCUGCUACAGUUUGCAUAGUAUUUAGUUA,0.296 ± 0.015,0.0106 ± 0.0023,0.0365 ± 0.011
UCCUGGUACAGCUUGGUUAGUAUUUAGUUA,0.192 ± 0.023,0.0135 ± 0.0038,0.00478 ± 0.0032
UCCUGGAACAGCUUCGAUAGUAUUUAGUUA,0.262 ± 0.015,0.00483 ± 0.0022,0.00251 ± 0.0023
UCCUGGUACAGCUUGCAAACUAUUUAGUUA,0.0345 ± 0.007,0.00378 ± 0.0028,0.00276 ± 0.0022
UCCUGGAUCAGCUUGCCUAGUAUUUAGUUA,0.234 ± 0.015,0.00686 ± 0.0022,0.0512 ± 0.011
UCCUGGAUGAGCUUGCAUAGUAUUUGGUUA,0.203 ± 0.025,0.00663 ± 0.0031,0.00713 ± 0.002
UCCUCGUACAGCUUGGAUAGUAUUUAGUUA,0.265 ± 0.012,0.00962 ± 0.0023,0.0441 ± 0.0092
